Source: PubChem
Most compounds without a hit are left out; they make up all but 19% or so of the library.
TDP1 inh = qHTS Assay for Inhibitors of Tyrosyl-DNA Phosphodiesterase (TDP1); recombinant TDP1, AlphaScreen DNA substrate cleavage; Potency, µM (top dose mostly 130 µM), for inactives: at the highest dose activity change, negative = inhibition, actives largely listed as inhibitors; actives 0.28% (n = 350,000); AID 485290, 2010; also: nearly all actives have a fitted effect of over 40% in size
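Steps: enzyme plus compound, 15 min RT; add biotin/phosphotyrosine-FITC oligonucleotide (15 nM final), react 5 min; add donor/acceptor beads (10 ug/ml final), 10 min; read AlphaScreen. Tdp1 at 1 nM final.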
RORg inh = qHTS for inhibitors of ROR gamma transcriptional activity; Drosophila S2 Gal4-RORgamma UAS-luciferase reporter, 20 h; actives 5.4% (n = 310,000); Potency, µM (series often up to 53.6 µM), without a hit: at the top dose activity change, negative = inhibition, usual class: inhibitors; Nuclear receptor ROR-gamma (Mus musculus), P51450; also: nearly all actives have a fitted effect of over 60% in size
Target sequence (P51450 whole entry, looked up, the tested form may be a part): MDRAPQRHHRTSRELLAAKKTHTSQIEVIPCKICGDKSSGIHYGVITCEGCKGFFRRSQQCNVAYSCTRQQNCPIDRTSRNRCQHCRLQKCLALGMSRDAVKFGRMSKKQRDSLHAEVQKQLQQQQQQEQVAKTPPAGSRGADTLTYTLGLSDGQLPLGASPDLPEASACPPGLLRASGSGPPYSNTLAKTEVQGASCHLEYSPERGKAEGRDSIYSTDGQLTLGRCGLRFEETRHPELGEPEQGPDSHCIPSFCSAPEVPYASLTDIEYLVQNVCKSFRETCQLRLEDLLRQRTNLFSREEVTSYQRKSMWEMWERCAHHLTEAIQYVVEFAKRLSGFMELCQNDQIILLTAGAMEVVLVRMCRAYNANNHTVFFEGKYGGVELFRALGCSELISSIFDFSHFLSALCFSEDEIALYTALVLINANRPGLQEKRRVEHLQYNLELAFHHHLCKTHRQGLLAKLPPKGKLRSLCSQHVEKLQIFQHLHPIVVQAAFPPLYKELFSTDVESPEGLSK
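Stably transfected Drosophila Schneider cells are the test system, with ROR gamma fused to Gal4 and luciferase under UAS control; luminescence is read after 20 hr of 700 uM copper sulfate induction at ambient temperature.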
Gal4-VP16 FLuc = VP16 counterscreen qHTS for inhibitors of ROR gamma transcriptional activity; Drosophila S2 Gal4-VP16 UAS-luciferase, luminescence, 20 h; Potency, µM (top dose mostly 53.6 µM), without a hit: at the highest dose activity, negative = inhibition, actives largely listed as inhibitors; actives 3.5% (n = 310,000); AID 2546, 2010;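 also: Gal4-VP16 expression switched on by copper sulfate through the metallothionein promoter; nearly all actives have a fitted effect of over 50% in size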
DT40 TDP1 no CPT = qHTS for Inhibitors of human tyrosyl-DNA phosphodiesterase 1 (TDP1): qHTS in cells in absence of CPT. Potency, µM (top dose mostly 46.2 µM), for inactives: at the highest dose activity change, negative = growth inhibition, most hits filed as inhibitors. DT40 Tdp1-/- hTDP1 cells, no CPT, ATP luminescence, 48 h. actives 15% (n = 420,000); also: nearly all actives have a fitted effect of over 55% in size
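Growth of hTDP1-complemented DT40 Tdp1-knockout cells is measured by ATP luminescence after at least 48 hr compound exposure at 37 °C, with DMSO substituting for the 20 nM CPT used in the parallel screen.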
TDP1 cell CPT = qHTS for Inhibitors of human tyrosyl-DNA phosphodiesterase 1 (TDP1): qHTS in cells in presence of CPT | Potency, µM (top dose mostly 46.2 µM), without a hit: at the top dose activity change, negative = growth inhibition, most hits filed as inhibitors | AID 686979, 2013 | chicken DT40 Tdp1-/-;hTDP1 cells + 20 nM CPT, ATP luminescence, 48 h | actives 12% (n = 420,000); also: nearly all actives have a fitted effect of over 55% in size
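Chicken DT40 Tdp1-/- cells complemented with human TDP1, 400 cells/well, exposed to compounds plus 20 nM camptothecin for at least 48 h at 37 C; viability read as ATP content by CellTiter-Glo luminescence.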
* hit, by the source's call; [ ] = another dose, or the depositor's remark. Calls follow the shape of the dose curve; as a rule, active = well fitted curve in the direction sought with a large enough effect; inconclusive = small, poorly fitted or top-dose-only effect, or another doubt; inactive = no such curve, though single readings can be large; an effect the other way counts as inactive or inconclusive. % is scaled to controls: 0 for no effect and ±100 for the full control effect; potency is read from the fitted curve at half-maximal effect.

For Cc1ncccc1C(=O)N1CCCC(C(=O)c2ccc3c4c(cccc24)CC3)C1 (configuration not stated) the results were TDP1 inh -3%, RORg inh inconclusive, Gal4-VP16 FLuc 0%, DT40 TDP1 no CPT inconclusive and TDP1 cell CPT inconclusive.
`Cc1cccc(N2CC(C(=O)Nc3nnc(SCCC4OCCO4)s3)CC2=O)c1` (configuration not stated) gave TDP1 inh 3%, RORg inh 3%, Gal4-VP16 FLuc -1%, DT40 TDP1 no CPT 3% and TDP1 cell CPT -7%.
Screening O=C1CCC2(CCCCC2)N1 returned DT40 TDP1 no CPT 3% and TDP1 cell CPT -2%.
For Nc1ccc(-n2nncc2-c2ccccc2)cc1 the results were TDP1 inh 8%, RORg inh 23%, Gal4-VP16 FLuc 23%, DT40 TDP1 no CPT -4% and TDP1 cell CPT 4%.
For CCCCN(C(=O)c1ccccc1Br)C(c1ccc(OC)cc1)c1nc2ccccc2[nH]1 (configuration not stated) the results were DT40 TDP1 no CPT inconclusive and TDP1 cell CPT 16µM*.
For Cc1ccc(NC(=O)CCc2c(C)nc3cc(-c4ccccc4)nn3c2C)cc1F the results were TDP1 inh 8%, DT40 TDP1 no CPT inconclusive and TDP1 cell CPT inconclusive.
CCN(CC(=O)Nc1ccc(NC(C)=O)cc1)C(=O)c1n[nH]c(=O)c2ccccc12 was read as TDP1 inh 2%, RORg inh -14%, Gal4-VP16 FLuc -4%, DT40 TDP1 no CPT -2% and TDP1 cell CPT 2%.
Screening Cc1oc(-c2ccccc2Cl)nc1CN1CCCC1c1ccc(F)cc1 (configuration not stated) returned TDP1 inh 7%, RORg inh 11µM*, Gal4-VP16 FLuc -11%, DT40 TDP1 no CPT -36% and TDP1 cell CPT inconclusive.
`CC(=O)c1ccc(NC(=O)c2sc(-n3nc(C)c(Cc4ccccc4)c3C)nc2C)cc1` gave TDP1 inh 2%, DT40 TDP1 no CPT 16µM* and TDP1 cell CPT 23µM*.
`NC(=S)N=Nc1c(O)[nH]c2ccccc12` gave TDP1 inh -5%, RORg inh 20µM*, Gal4-VP16 FLuc -3%, DT40 TDP1 no CPT -10% and TDP1 cell CPT 13%.
CCCOc1ccc(/C=N/Nc2ccccn2)cc1OC was read as TDP1 inh 6%, RORg inh 9%, Gal4-VP16 FLuc 2%, DT40 TDP1 no CPT -28% and TDP1 cell CPT -22%.
Screening CCC/C=C/c1ccc(CN2C(C)C(=O)N(Cc3cn(CCOCOC)nn3)CCS2(=O)=O)cc1 (configuration not stated) returned DT40 TDP1 no CPT inconclusive and TDP1 cell CPT -13%.
`Cc1c(CCOC(=O)C2C3CC4CC(C3)CC2C4)sc[n+]1CC(=O)c1ccc(Br)cc1` (configuration not stated) gave TDP1 inh -2%, RORg inh 29%, Gal4-VP16 FLuc -8%, DT40 TDP1 no CPT 18µM* and TDP1 cell CPT inconclusive.
For CCCNC(=O)OC[C@@H]1O[C@H](CCO/N=C\[C@@H](C)[C@H](OCc2ccccc2)C(C)C)C=C[C@@H]1Oc1ccc(OC)cc1 the results were TDP1 inh 8%[21 µM], RORg inh 14%[10 µM] and Gal4-VP16 FLuc 3%[10 µM].
COc1ccc(NC(=O)C2CCCN(S(=O)(=O)c3ccc(F)cc3)C2)cc1 (configuration not stated) was read as TDP1 inh 2%, DT40 TDP1 no CPT 15µM* and TDP1 cell CPT 15µM*.
For COc1cc2c(cc1NC(=O)CN1CCN(S(=O)(=O)c3ccccc3F)CC1)oc1ccccc12 the results were TDP1 inh -2%, RORg inh 10%, Gal4-VP16 FLuc 3%, DT40 TDP1 no CPT 21µM* and TDP1 cell CPT 15µM*.
Screening N#Cc1c(F)cccc1NCc1cccs1 returned TDP1 inh 6%, RORg inh 28%, Gal4-VP16 FLuc -11%, DT40 TDP1 no CPT 4% and TDP1 cell CPT -1%.
COc1ccc(C(=O)N(c2ccccn2)C2CCCCC2)c(OC)c1 was read as TDP1 inh 9%, RORg inh 2%, Gal4-VP16 FLuc -5%, DT40 TDP1 no CPT 13% and TDP1 cell CPT 8%.
For Cc1ccc(C)c(N2CCN(C(=O)C3CCCCN3S(=O)(=O)c3ccc(F)cc3)CC2)c1 (configuration not stated) the results were TDP1 inh 4%, RORg inh 21%, Gal4-VP16 FLuc -2%, DT40 TDP1 no CPT inconclusive and TDP1 cell CPT inconclusive.
O=C(C1=NOC2(C1)C(=O)Nc1ccccc12)N1CCCC1 (configuration not stated) was read as DT40 TDP1 no CPT -6% and TDP1 cell CPT -10%.
CCc1nn(CCCC(=O)N2CCN(c3cccc(OC)c3)CC2)c(=O)c2cc3occc3n12 was read as TDP1 inh 0%, DT40 TDP1 no CPT -27% and TDP1 cell CPT -19%.
COC(=O)[C@]12CCCCC=C1N(Cc1ccc3c(c1)OCO3)C(=O)[C@H](CC(=O)N1CCC(c3ccccc3)CC1)C2 was read as DT40 TDP1 no CPT 18µM* and TDP1 cell CPT inconclusive.
O=c1ccc(-c2ccc(S(=O)(=O)NCC3CCN(Cc4cccc(F)c4)CC3)s2)n[nH]1 was read as TDP1 inh 4%, RORg inh -11%, Gal4-VP16 FLuc -7%, DT40 TDP1 no CPT 11% and TDP1 cell CPT -5%.
For CN(C(=O)CSc1nnc(-c2ccccc2F)o1)c1ccccc1 the results were TDP1 inh -15%, DT40 TDP1 no CPT 1% and TDP1 cell CPT 1%.
For O=C(CN1C(=O)C2CC=CCC2C1=O)Nc1ccc(Br)cc1 (configuration not stated) the results were TDP1 inh 1%, RORg inh 41%, Gal4-VP16 FLuc -1%, DT40 TDP1 no CPT 12% and TDP1 cell CPT 9%.
For CCOC(=O)Cc1nc2ccccc2o1 the results were TDP1 inh 6%, RORg inh 13% and Gal4-VP16 FLuc -4%.
Screening O=C(CC1(O)C(=O)Nc2ccc(Br)cc21)c1ccc2c(c1)OCO2 (configuration not stated) returned TDP1 inh 1%, RORg inh 8%, Gal4-VP16 FLuc 0%, DT40 TDP1 no CPT inconclusive and TDP1 cell CPT 26µM*.
`CS(=O)(=O)c1ccc(C(=O)OCC(=O)N2CC(=O)Nc3ccccc32)cc1[N+](=O)[O-]` gave TDP1 inh 1%, DT40 TDP1 no CPT 0.71µM* and TDP1 cell CPT 1.1µM*.
Cc1nn(C)c(Nc2ccc(Br)cc2)c1Br was read as TDP1 inh 5%, RORg inh inconclusive, Gal4-VP16 FLuc 11µM*, DT40 TDP1 no CPT 18µM* and TDP1 cell CPT 15µM*.
